Measured values taken from PubChem BioAssay (EPA / NIEHS).
Where “and” joins values, the source holds several entries; their conditions need not be identical. Identical values can stand only once. Results filed as inconclusive are left out. Where a structure was tested more than once in an assay, its records may differ in their call. Calls of active or inactive are those of the source. How the source made its calls, unless noted: active means hit-call score of the fitted dose curve at least 0.9, where 1 is the maximum; inactive means score below 0.9.

Legend:
[1] = read-out: Secreted IgG (sIgG), gene 3500; test: BSK_BT_sIgG: BioMAP Diversity Plus: BT Assay for Secreted IgG (sIgG) Biomarker Activity (AID 2284226); details: primary human B cells with PBMC
Procedure, shortened: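 Human B cell plus PBMC co-culture; secreted IgG measured by ELISA 24 h after chemical dosing. Response fitted in positive direction relative to DMSO baseline.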

[2] = CCTE_Mundy_HCI_Cortical_Synap_Neur_Matur_NeuriteSpotCountPerNeuron: CCTE's Synaptogenesis and Neurite Maturation Assay in rat cortical cells for Neurite Spot Count per Neuron Count, Mundy Lab (AID 2284215)
Procedure, shortened: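 Read-out: neurite-associated synaptophysin puncta per neuron, imaged by high-content analysis after MAP2, synaptophysin and Hoechst staining. Rat primary cortical cultures, dosed DIV 7 through DIV 12; DMSO served as baseline.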

[3] = TAMU_PeakParms_SingleDonor1434_Chronotropy: Texas A&M University (TAMU) 1.5-hr Human Induced Pluripotent Stem Cell (iPSC)-derived Cardiomyocytes Calcium (Ca+2) Flux Assay for Cardiotoxicity: Chronotropy (changes in peak frequency) (AID 2284217); details: actives raise or lower the signal
Procedure: TAMU_PeakParms is a cell-based, multiplexed-readout assay that uses iPSC-derived cardiomyocytes with measurements taken at 1.5 hours after chemical dosing in a microplate: 384-well plate.TAMU_PeakParms_SingleDonor1434_Chronotopy is a phenotype derived from the peak.freq.avg parameter and uses an EC05 as its POD (5% increase in beat rate, compared to controls). Peak.Freq.Avg measures the average peak frequency, in beats per second, using Fluorescence intensity as a functional reporter from Calcium (Ca+2) flux assay technology. Before modeling, data is preprocessed to remove data points where there is a cessation of beating (where peak.freq.avg equals 0) to ensure the capture of the upwards response that isn't confounded by the drop in beat rate at higher concentrations and to ensure the drop in beat rate is captured before asystole, which is captured elsewhere.Data from the assay component TAMU_PeakParms_SingleDonor1434_Chronotropy was analyzed into 1 assay endpoint. This assay endpoint, TAMU_PeakParms_SingleDonor1434_Chronotropy_Negative, was analyzed with bidirectional fitting relative to DMSO as the negative control and baseline of activity. Using a type of functional reporter, gain or loss-of-signal activity can be used to understand changes in the cardiac function. To generalize the intended target to other relatable targets, this assay endpoint is annotated to the cardiomyocyte function intended target family, where the subfamily is lowered beat rate.
Each test compound from the chemical master plates was transferred into new tissue culture-treated 384-well microplates using acoustic dispensing (Labcyte Echo 550, Beckman Coulter, Indianapolis, IN) in amounts that would result in 5x concentrations (1, 5, 50, 500 uM) in the working plate in a final volume of 50 uL. Chemicals were randomly divided into 16 separate 384-well plates for screening such that the outer-most wells were left empty (308 wells were used on each plate). Fifteen of the plates contained unique test chemicals (n = 65 chemicals, 4 concentrations, one replicate each), positive controls (n = 10 chemicals, one concentration, 3 replicates each), vehicle (0.5% DMSO, n = 12), and media-only (n = 6) wells. Plate 16 contained test chemicals (n = 54 chemicals, 4 concentrations, one replicate each), inter-plate replicates (n = 11 chemicals with replicates, 4 concentrations, one replicate each), and the same design of positive controls and vehicle- and media-only wells as other plates. These plates were stored at -80C until the day of the assay. On assay day, the 5x concentrated chemical working plate was prepared by adding 50 uL cardiomyocyte maintenance medium containing 2.5% v/v DMSO to each well of the microplates. Then, 12.5 uL of 5x concentrated test chemical solution was added to the test plate to yield final concentrations of 0.2, 1, 10, and 100 uM in 0.5% v/v DMSO using the liquid handling robotics of the FLIPR Tetra. FLIPR Tetra settings were optimized to mix and then transfer test chemicals to the microplate at height = 40 uL, speed = 1 uL/sec, and removal speed = 6 mm/sec, resulting in a total volume of 62.5 uL/well with 0.5% v/v DMSO in cardiomyocyte maintenance medium. Immediately after chemical transfer, cells were incubated 37C and 5% CO2 for 90 minutes. […]

[4] = CCTE_Mundy_HCI_Cortical_Synap_Neur_Matur_SynapseCount: CCTE's Synaptogenesis and Neurite Maturation Assay in rat cortical cells for Synapse Count, Mundy Lab (AID 2284218)
Procedure, shortened: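 Rat primary cortical cultures, AraC at DIV 5, chemical dosing DIV 7 to DIV 12 (288.33 h). Fixed cells stained for MAP2, synaptophysin and Hoechst; synapses per neuron counted by high-content imaging, loss of signal versus DMSO.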

[5] = CCTE_Mundy_HCI_hN2_NOG_NeuriteCount: CCTE's Neurite Outgrowth Assay in human hN2 cells for Neurite Count, Mundy Lab (AID 2284219; active means hit-call score of the fitted dose curve at least 0.9, where 1 is the maximum)
Procedure, shortened: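 In this morphology assay, hNP1-derived neurons received test chemical 2 h post-plating and were fixed two days later in warm paraformaldehyde/sucrose containing Hoechst 33342. Neurites, labelled by rabbit anti-βIII-tubulin (1:800) and Alexa Fluor-488 (1:500), were counted automatically.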

[6] = CCTE_Mundy_HCI_hN2_NOG_NeuriteLength: CCTE's Neurite Outgrowth Assay in human hN2 cells for Neurite Length, Mundy Lab (AID 2284220; active means hit-call score of the fitted dose curve at least 0.9, where 1 is the maximum)
Procedure, shortened: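 Using βIII-tubulin immunofluorescence and Hoechst nuclear counterstain, this component quantifies neurite length in hNP1-derived neurons.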

[7] = CCTE_Mundy_HCI_hN2_NOG_NeuronCount: CCTE's Neurite Outgrowth Assay in human hN2 cells for Neuron Count, Mundy Lab (AID 2284221; active means hit-call score of the fitted dose curve at least 0.9, where 1 is the maximum)
Procedure, shortened: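 Read-out is the number of betaIII-tubulin-positive neurons imaged by automated high-content analysis, with DMSO as negative control.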

[8] = CCTE_Mundy_HCI_Cortical_Synap_Neur_Matur_NeuriteCount: CCTE's Synaptogenesis and Neurite Maturation Assay in rat cortical cells for Neurite Count, Mundy Lab (AID 2284222);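 on outcome: exposure from day 7 to day 12 in vitro with readout at day 12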
Procedure: CCTE_Mundy_HCI_Cortical_Synap&Neurite_Matur is a multiplexed, cell-based-readout assay that uses rat primary cortical cells with measurements taken at 288.33 hours after chemical dosing in a microplate: 96-well plate.CCTE_Mundy_HCI_Cortical_Synap_Neur_Matur_NeuriteCount is one of eight components of the CCTE_Mundy_HCI_Cortical_Synap&Neurite_Matur assay. It measures synaptogenesis and neurite maturation related to number of neurites using High Content Imaging of fluorescently labelled markers.[…] Using a type of morphology reporter, loss -of-signal activity can be used to understand developmental effects.
Cells are plated onto 96 well plates and allowed 2 hr for attachment to the substrate. At days in vitro (DIV) 5, Cytosine Arabinoside (AraC) is added to arrest glial cell growth. Chemicals are dosed and a media change is performed at DIV 7 of differentiation and is continued through DIV 12 when the experiment is terminated. Cells are fixed with […] and Hoechst Dye. Cells are stained using Millipore Mouse anti-MAP2MAB3418 (1:800) and Millipore Rabbit anti-Synaptophysinsc-1750 (1:250) primary antibodies and Alexa Fluor-488 goat anti-mouse and AlexaFluor-546 goat anti-rabbit secondary antibodies to label neuronal cell nuclei, synapses and neurites. A Cellomics ArrayScan VTi HCS Reader is used for automated image acquisition and analysis of neurite outgrowth.

[9] = CCTE_Mundy_HCI_Cortical_Synap_Neur_Matur_CellBodySpotCount: CCTE's Synaptogenesis and Neurite Maturation Assay in rat cortical cells for Cell Body Spot Count, Mundy Lab (AID 2284223)
Procedure, shortened: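 Read-out: cell body-associated synaptophysin puncta per neuron, imaged after MAP2, synaptophysin and Hoechst staining. Rat cortical cells, AraC DIV 5, chemical dosing DIV 7, fixation DIV 12. Activity fitted in positive direction relative to DMSO baseline.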

[10] = CCTE_Mundy_HCI_hNP1_Pro_ResponderAvgInten: CCTE's Proliferation Assay in human neuroprogenitor cells, Mundy Lab (AID 2284224; active means hit-call score of the fitted dose curve at least 0.9, where 1 is the maximum;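 further: human neural progenitor cells hNP1 derived from WA09 embryonic stem cells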)
Procedure, shortened: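 Human neuroprogenitors (hNP1, WA09 lineage) receive test chemical after 40 to 44 hours of attachment. A four-hour BrdU pulse begins twenty hours later, followed by fixation and high content imaging; signal is referenced to DMSO controls.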

COP(=O)(O)OC
outcome [1]: inactive

CCCCOCCOP(=O)(OCCOCCCC)OCCOCCCC
outcome [1]: inactive

CCC1(c2ccccc2)C(=O)N=C(O)NC1=O (stereo not drawn)
outcome [2]: inactive
AC50 [3]: 29.7 µM (active)
outcome [4]: inactive
outcome [5]: inactive
outcome [6]: inactive
outcome [7]: inactive
outcome [8]: inactive
outcome [9]: inactive

O=P(Oc1ccccc1)(Oc1ccccc1)Oc1ccccc1
outcome [3]: inactive

CCOc1ccc(C(C)(C)COCc2cccc(Oc3ccccc3)c2)cc1
AC50 [2]: 11.9 µM (active)
AC50 [4]: 15 µM (active)
outcome [8]: inactive
outcome [9]: inactive
outcome [10]: inactive

OCC(F)(F)OC(F)(F)C(F)(F)OC(F)(F)C(F)(F)OC(F)(F)CO
AC50 [1]: 30 µM (active)

C=CC(=O)OCC(F)(F)C(F)F
outcome [10]: inactive
AC50 [1]: 43 µM (active) and 48.8 µM (active)

FC(F)(F)C(F)(C(F)(F)F)C(F)(F)C(F)(F)CC1CO1 (stereo not drawn)
outcome [10]: inactive
outcome [1]: inactive

CCCCC(CC)COP(=O)(Oc1ccccc1)Oc1ccccc1 (stereo not drawn)
outcome [2]: inactive
outcome [3]: inactive
outcome [4]: inactive
outcome [8]: inactive
outcome [9]: inactive
AC50 [1]: 16.1 µM (active)

O=C(O)C(F)(F)OC(F)(F)C(F)(F)OC(F)(F)F
outcome [1]: inactive

COP(N)(=S)OC
outcome [1]: inactive

OCC(F)(F)OC(F)(F)C(F)(F)OC(F)(F)C(F)(F)OC(F)(F)F
AC50 [1]: 50.4 µM (active) and 44.2 µM (active)

CO/N=C(/C(=O)OC)c1ccccc1COc1ccccc1C
AC50 [2]: 3.31 µM (active)
AC50 [4]: 3.28 µM (active)
AC50 [8]: 5.23 µM (active)
AC50 [9]: 3.33 µM (active)
outcome [10]: inactive

CCCCC(CC)COC(=O)c1c(Br)c(Br)c(Br)c(Br)c1C(=O)OCC(CC)CCCC (stereo not drawn)
outcome [1]: inactive

CCOP(=S)(OCC)SCSCC
AC50 [2]: 50 µM (active)
AC50 [4]: 50 µM (active) and 67.7 µM (active)
AC50 [8]: 81.1 µM (active)
outcome [8]: inactive
AC50 [9]: 77.6 µM (active)
outcome [9]: inactive
outcome [10]: inactive

O=C(O)C(F)(OC(F)(F)C(F)(F)C(F)(F)F)C(F)(F)F (stereo not drawn)
outcome [2]: inactive
outcome [4]: inactive
outcome [8]: inactive
outcome [9]: inactive
outcome [10]: inactive
outcome [1]: inactive

CCOP(=S)(NC(C)C)Oc1ccccc1C(=O)OC(C)C (stereo not drawn)
AC50 [1]: 14.2 µM (active)

ClC(Cl)=C(c1ccc(Cl)cc1)c1ccccc1Cl
AC50 [1]: 29.6 µM (active)

O=P1(N(CCCl)CCCl)NCCCO1 (stereo not drawn)
outcome [2]: inactive
outcome [4]: inactive
outcome [5]: inactive
outcome [6]: inactive
outcome [8]: inactive
outcome [9]: inactive

c1cc2c3c(cccc3c1)CC2
AC50 [3]: 32.2 µM (active)

Cc1ccc2c(c1N)C(=O)c1ccccc1C2=O
outcome [1]: inactive

CC(C)(C)c1ccccc1OP(=O)(Oc1ccccc1)Oc1ccccc1
AC50 [2]: 2.07 µM (active)
AC50 [3]: 32 µM (active)
AC50 [4]: 2.69 µM (active)
outcome [8]: inactive
outcome [9]: inactive
AC50 [1]: 13.5 µM (active)

N#Cc1cc([N+](=O)[O-])ccc1N
outcome [1]: inactive

O=C(O)C=CC(F)(C(F)(F)F)C(F)(F)F
outcome [1]: inactive

CCOP(=S)(OCC)SCSc1ccc(Cl)cc1
AC50 [1]: 20 µM (active)

O=C(O)C(F)(F)OC(F)(F)C(F)(F)OC(F)(F)C(=O)O
outcome [1]: inactive

O=P(OCC(Br)CBr)(OCC(Br)CBr)OCC(Br)CBr (stereo not drawn)
AC50 [1]: 16.9 µM (active)

CCOP(=S)(OCC)SCn1nnc2ccccc2c1=O
AC50 [1]: 20 µM (active)

CCOP(=S)(S)OCC
AC50 [1]: 4.15 µM (active)

CC(C)Nc1ccc(Nc2ccccc2)cc1
AC50 [1]: 2.73 µM (active)

OCC(F)(F)OC(F)(F)C(F)(F)OC(F)(F)CO
outcome [1]: inactive

Cc1c([N+](=O)[O-])cc2c(c1[N+](=O)[O-])C(C)(C)CC2(C)C
AC50 [1]: 20 µM (active)

N#Cc1c(-c2ccc(Cl)cc2)[nH]c(C(F)(F)F)c1Br
AC50 [1]: 0.309 µM (active)

Nc1ccc([N+](=O)[O-])cc1Cl
outcome [1]: inactive

CC(O)C(F)(F)C(F)(F)F (stereo not drawn)
outcome [1]: inactive

CCOP(=S)(OCC)SCS(=O)(=O)CC
outcome [1]: inactive

O=c1ssc(Cl)c1Cl
AC50 [1]: 3.62 µM (active)

NC(=O)C(F)(F)C(F)(F)F
outcome [1]: inactive

O=C(O)C(F)(F)C(F)(F)C(=O)O
outcome [1]: inactive

c1ccc2c(c1)sc1ccccc12
outcome [1]: inactive

O=S1(=O)OCC2C(CO1)C1(Cl)C(Cl)=C(Cl)C2(Cl)C1(Cl)Cl (stereo not drawn)
AC50 [1]: 1.55 µM (active)

COC(=O)C(F)(F)C(F)(F)OC(F)(C(F)(F)F)C(F)(F)OC(F)=C(F)F (stereo not drawn)
outcome [1]: inactive

CC(Cl)CN(C)C (stereo not drawn)
outcome [1]: inactive

O=S(=O)(F)C(F)(F)C(F)(F)C(F)(F)C(F)(F)C(F)(F)C(F)(F)C(F)(F)C(F)(F)F
outcome [1]: inactive

C=CC(=O)OCC(CC)(COC(=O)C=C)COC(=O)C=C
AC50 [1]: 0.516 µM (active)
